# Gal4-VP16 FLuc: counter-screen for ROR gamma inhibitors: Gal4-VP16 reporter; AID 2546; Drosophila S2 Gal4-VP16 UAS-luciferase, luminescence, 20 h; Potency, µM (top dose mostly 53.6 µM), for inactives: at the highest dose activity, negative = inhibition, most hits filed as inhibitors; hit rate 3.5% among 310,000;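 further: Gal4-VP16 expression switched on by copper sulfate through the metallothionein promoter; potency means the concentration at half of the fitted maximal effect; nearly all actives have a fitted effect of over 50% in size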
# TSHR antag: human thyrotropin receptor antagonism | activity change, negative = inhibition, % at 11.5 µM | TSHR-expressing cells, TSH-stimulated cAMP HTRF, 2 h; active compounds read low | hit rate 0.2% among 330,000 | P16473;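 active means activity change below a set negative limit, meaning inhibition stronger than a set level, cut at about -70% in these data; inconclusive means activity change between two set negative limits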
# Target sequence (P16473 whole entry, looked up): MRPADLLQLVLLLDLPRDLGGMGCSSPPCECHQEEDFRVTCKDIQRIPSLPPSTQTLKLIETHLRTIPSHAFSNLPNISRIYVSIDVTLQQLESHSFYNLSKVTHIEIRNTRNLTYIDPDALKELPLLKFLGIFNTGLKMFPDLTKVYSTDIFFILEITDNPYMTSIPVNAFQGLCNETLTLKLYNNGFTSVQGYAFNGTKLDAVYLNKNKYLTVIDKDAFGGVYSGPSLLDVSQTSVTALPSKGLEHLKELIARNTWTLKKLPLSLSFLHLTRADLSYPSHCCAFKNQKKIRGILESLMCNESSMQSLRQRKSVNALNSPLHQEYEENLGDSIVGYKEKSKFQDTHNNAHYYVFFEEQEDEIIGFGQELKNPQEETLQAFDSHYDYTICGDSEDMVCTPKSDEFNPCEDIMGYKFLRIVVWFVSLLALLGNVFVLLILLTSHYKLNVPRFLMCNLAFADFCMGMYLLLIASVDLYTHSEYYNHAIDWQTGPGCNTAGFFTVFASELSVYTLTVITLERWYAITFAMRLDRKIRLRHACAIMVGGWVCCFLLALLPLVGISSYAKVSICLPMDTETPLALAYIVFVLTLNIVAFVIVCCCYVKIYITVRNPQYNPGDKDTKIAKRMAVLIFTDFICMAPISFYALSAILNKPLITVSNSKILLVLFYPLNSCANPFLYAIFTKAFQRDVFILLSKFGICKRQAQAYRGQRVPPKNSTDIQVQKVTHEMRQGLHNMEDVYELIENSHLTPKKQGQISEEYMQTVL
#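 Cell-based HTRF cAMP assay; TSHR cells + compound, TSH EC80 (4nM final), 2 h, 37 deg C. Lysis with anti-cAMP cryptate and cAMP-d2, 30 min RT, read 665/620 nm.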
# ELG1 DNA repair: ELG1-dependent DNA repair inhibition; HEK293T ELG1-luciferase reporter, luminescence, 16 h; DNA damage induced by 5-fluorouridine; Potency, µM (doses to about 46.1 µM), for inactives: at the top dose activity change, negative = inhibition, most hits filed as inhibitors; hit rate 2.3% among 330,000; AID 504467; further: potency means the concentration at half of the fitted maximal effect; nearly all actives have a fitted effect of over 55% in size
#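 In this reporter screen, reduction of luminescence relative to DMSO vehicle indicated activity. Compounds and 5-fluorouridine were added together to 2,000 cells per well, incubated for 16 hr at 37 °C, then developed with ONE-Glo.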
# B2AR arrestin: agonists driving beta-arrestin recruitment to human beta2-adrenergic receptor; P07550; Potency, µM (doses to about 46.1 µM), for inactives: at the top dose activation, actives largely listed as activators; beta-arrestin recruitment to beta2AR, cell-based reporter; hit rate 0.02% among 330,000;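 further: potency means the concentration at half of the fitted maximal effect; 0% = DMSO controls and full agonism = EC100 isoproterenol or metaproterenol; nearly all actives have a fitted effect of over 65% in size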
# RORgamma inh: inhibitors of mouse ROR gamma transcriptional activity; hit rate 5.4% among 310,000; Drosophila S2 Gal4-RORgamma UAS-luciferase reporter, 20 h; P51450; Potency, µM (titrated, usually from 53.6 µM), inactives show at the top dose activity change, negative = inhibition, hits mostly inhibitors; further: potency means the concentration at half of the fitted maximal effect; nearly all actives have a fitted effect of over 60% in size
#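 In this cell-based reporter format, copper sulfate (700 uM final) drives Gal4–ROR gamma fusion expression from a metallothionein promoter in Drosophila Schneider cells; compounds preincubated 1 hr, reporter read after 20 hr at ambient temperature.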
# ELG1 FLuc counter: luciferase inhibition in cell-free luciferin readout for ELG1 hits; AID 624247; cell-free firefly luciferase luminescence counter-screen, ViewLux; hit rate 3% among 350; shares compounds with ELG1 DNA repair; Potency, µM (highest dose often 46.1 µM), inactives show at the top dose activity change, negative = inhibition, actives largely listed as inhibitors; further: potency means the concentration at half of the fitted maximal effect
# ELG1-Luc inh: human ELG1 repair inhibition, luciferase-tagged ELG1 confirmation; hit rate 68% among 670; HEK293T ELG1-luciferase levels, luminescence; cells co-treated with 5-fluorouridine; AID 624248; shares compounds with ELG1 DNA repair; Potency, µM (series often up to 46.1 µM), without a hit: top-dose activity change, negative = inhibition, actives largely listed as inhibitors; further: potency means the concentration at half of the fitted maximal effect; nearly all actives have a fitted effect of over 55% in size
# ELG1-Luc MMS: confirmation of human ELG1 repair inhibitors, MMS stimulated; hit rate 53% among 670; AID 624249; HEK293T luciferase-tagged ELG1 level, MMS stimulated; Potency, µM (highest dose often 46.1 µM), for inactives: at the highest dose activity change, negative = inhibition, actives largely listed as inhibitors; shares compounds with ELG1 DNA repair; further: potency means the concentration at half of the fitted maximal effect; nearly all actives have a fitted effect of over 60% in size
# ELG1 5FU viab: confirmation of ELG1 repair inhibitors: viability with 5FU; shares compounds with ELG1 DNA repair; Potency, µM (series often up to 46.1 µM), for inactives: at the top dose activity change, negative = viability loss, most hits filed as cytotoxic; cell viability with 5-FU, ELG1-dependent repair; 670 tested, under 10 active;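 further: ELG1-luc HEK293T cells cotreated with 5-fluorouridine at 10 µM final; potency means the concentration at half of the fitted maximal effect; viability measured 16 h after compound addition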
# ELG1 MMS viab: confirmation of ELG1 repair inhibitors: viability with MMS | hit rate 33% among 670 | Cell viability with MMS, ELG1-dependent DNA repair | shares compounds with ELG1 DNA repair | Potency, µM (top dose mostly 46.1 µM), for the others: at the top dose activity change, negative = viability loss, hits mostly cytotoxic;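 further: ELG1-luc HEK293T cells co-treated with 10 µM MMS; potency means the concentration at half of the fitted maximal effect; viability read 16 h after compound addition; nearly all actives have a fitted effect of over 60% in size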
# Cell viab unstim: affects unstimulated cell viability, ELG1 hit counter-screen; shares compounds with ELG1 DNA repair; cell viability counter-screen, unstimulated, luminescence; Potency, µM (top dose mostly 45.9 µM), for the others: at the top dose activity change, negative = loss of viability, most hits filed as cytotoxic; hit rate 8% among 900; AID 624252;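 further: potency means the concentration at half of the fitted maximal effect; compound exposure lasted 16 hours before reading; nearly all actives have a fitted effect of over 55% in size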
# FLuc biochem: firefly luciferase inhibition counter-screen | Potency, µM (top dose mostly 57.5 µM), without a hit: at the top dose activity, negative = inhibition, actives largely listed as inhibitors | purified firefly luciferase, luminescence counter-screen | shares compounds with ELG1 DNA repair | hit rate 10% among 350 | AID 624253; further: potency means the concentration at half of the fitted maximal effect
# An asterisk follows results filed as active; ? = inconclusive; · = not tested or not shown; [ ] = remark or other dose. Only some compounds are listed: those with a hit (about 7.5% of all), similar ones and a draw of the others. Unless noted, the call rests on the fitted dose curve; in most records, active means well fitted curve in the direction sought with a large enough effect; inconclusive means small, poorly fitted or top-dose-only effect, or another doubt; inactive means no such curve, though single readings can be large; an effect the other way counts as inactive or inconclusive. Unless noted, on the % scale 0 is the no-effect control and ±100 the full control effect.
SMILES,Gal4-VP16 FLuc,TSHR antag,ELG1 DNA repair,B2AR arrestin,RORgamma inh,ELG1 FLuc counter,ELG1-Luc inh,ELG1-Luc MMS,ELG1 5FU viab,ELG1 MMS viab,Cell viab unstim,FLuc biochem
COc1ccc(CNC(=O)C(c2ccco2)N(Cc2cccs2)C(=O)Cc2cccs2)cc1 (stereo not given),-8%,59,15µM*,0%,21%,-17%,16µM*,16µM*,6%,-4%,-14%,-4%
C(=C\c1ccc2ccccc2n1)/c1cccnc1,·,·,·,·,·,-20%,·,·,·,·,?,0.29µM*
COc1cc(-c2cc(C(=O)Nc3ccc(S(=O)(=O)NCc4ccco4)cc3)c3ccccc3n2)cc(OC)c1OC,1%,-19,2.6µM*,2%,21%,·,2µM*,4µM*,?,-2%,-18%,·
Nc1ncnc(N2CCc3ccccc32)c1[N+](=O)[O-],1%,3,1.8µM*,0%,-25%,·,1.6µM*,7.9µM*,-10%,-3%,-19%,·
O=C(CSc1nc2ccccc2c(=O)n1-c1ccccc1)N/N=C/C=C/c1ccccc1[N+](=O)[O-],8%,11,2.9µM*,0%,11%,3%,10µM*,3%,?,?,-1%,-11%
COc1ccc2ccccc2c1/C=N/NC(=S)Nc1cc(S(=O)(=O)N2CCOCC2)ccc1N1CCOCC1,10µM*,11,1.6µM*,-1%,2.8µM*,·,?,11%,?,?,13%,·
CCOC(=O)CC1CCCCN1C(=O)CCCn1nnnc1CN1CCC(C)CC1 (stereo not given),-2%,-1,7%,0%,6%,·,·,·,·,·,·,·
CCCCC(c1nnnn1C(C)C)N1CCN(C(=O)c2ccco2)CC1 (stereo not given),6%,5,13%,0%,3%,·,·,·,·,·,·,·
COc1cc(/C=N/Nc2nc(N3CCCC3)nc(N3CCCC3)n2)ccc1O,8%,-7,?,0%,-40%,·,·,·,·,·,·,·
CN(CC1CCCO1)S(=O)(=O)c1ccc(C(=O)Nc2nc3cc4c(cc3s2)OCO4)cc1 (stereo not given),-22%,-33,2.6µM*,0%,0%,·,4.4µM*,1.1µM*,-17%,1.1µM*,?,·
C/C(=N\OCc1nc2ccccc2c(=O)n1/N=C/c1cc(C)cc([N+](=O)[O-])c1O)c1ccccc1,-4%,-13,?,8%,7%,·,·,·,·,·,·,·
Cc1ccc(N(C(=O)CS(=O)CC(=O)Nc2ccc(F)cc2)C(C)C(=O)NC(C)(C)C)cc1 (stereo not given),-17%,8,?,0%,-32%,·,·,·,·,·,·,·

# High-throughput results: PubChem, National Center for Advancing Translational Sciences (NCATS)
